Reference: PubChem BioAssay (NCATS)
Records with an inconclusive call do not appear. Calls of active or inactive are those of the source. Unless noted, calls follow the shape of the dose curve; as a rule, active = well fitted curve in the direction sought with a large enough effect; inconclusive = small, poorly fitted or top-dose-only effect, or another doubt; inactive = no such curve, though single readings can be large; an effect the other way counts as inactive or inconclusive.

Experiments:
[1] = qHTS for Inhibitors of the Functional Ribonucleoprotein Complex (vRNP) of Lassa (LASV) Arenavirus: LASV Primary Screen - GLuc reporter signal (AID 1347082; calls by dose curve; tested in HEK293 reporter line; also: nearly all actives have a fitted effect of over 60% in size)
[2] = qHTS for Inhibitors of the Functional Ribonucleoprotein Complex (vRNP) of Lassa (LASV) Arenavirus: Viability assay - alamar blue signal for LASV Primary Screen (AID 1347083; calls by dose curve; tested in HEK293 reporter line; also: nearly all actives have a fitted effect of over 80% in size)
[3] = qHTS for Inhibitors of the Functional Ribonucleoprotein Complex (vRNP) of Lymphocytic Choriomeningitis Arenaviruses (LCMV): Viability assay - alamar blue signal for LCMV Primary Screen (AID 1347085; calls by dose curve; tested in HEK293 reporter line; also: nearly all actives have a fitted effect of over 80% in size)
[4] = biological target: Nucleoprotein (Lymphocytic choriomeningitis virus (strain Armstrong)) (UniProt P09992); test: qHTS for Inhibitors of the Functional Ribonucleoprotein Complex (vRNP) of Lymphocytic Choriomeningitis Arenaviruses (LCMV): LCMV Primary Screen - GLuc reporter signal (AID 1347086; calls by dose curve; also: nearly all actives have a fitted effect of over 70% in size)
[5] = Primary qHTS for small molecule stabilizers of the endoplasmic reticulum resident proteome: Secreted ER Calcium Modulated Protein (SERCaMP) assay (AID 1508630); also: % is scaled to controls: 0 for no effect and ±100 for the full control effect
Method in brief: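 The SH-SY5Y reporter protocol was run at 3 concentrations up to 38.3 uM (primary) or 11 concentrations (follow-up): 16 h compound, 100 nM thapsigargin for 4 h, then extracellular luciferase luminescence.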

[6] = Confirmatory qHTS for activators (rescue) of SARS-CoV-2 Cytopathic Effect (CPE) (AID 1508606; calls by dose curve; also: potency is read from the fitted curve at half-maximal effect; nearly all actives have a fitted effect of over 70% in size)
[7] = Primary qHTS to identify inhibitors of SARS-CoV-2 cell entry (AID 1645846; calls by dose curve; also: nearly all actives have a fitted effect of over 45% in size); details: activity change, negative = inhibition: at 57.1 µM (top of the series) unless noted
Method in brief: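 Entry measured by luciferase signal 48 h after adding SARS-CoV-2-S pseudotyped MLV particles to HEK293-ACE2 cells preincubated 1 h with compounds. Normalisation: bald particles and spike particles.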

[8] = biological target: Cytochrome P450 2C9 (Homo sapiens) (UniProt P11712); test: qHTS Assay for Inhibitors and Substrates of Cytochrome P450 2C9 (AID 883); also: % is scaled to controls: 0 for no effect and ±100 for the full control effect; nearly all actives have a fitted effect of over 60% in size
Method in brief: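 Turnover of Luciferin-H (100uM, KM) by 10nM human CYP2C9 was measured over 60 min at 37C with NADPH regeneration; inhibitors and some substrates reduce luminescence. Data normalized to sulphaphenazole 57uM.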

[9] = biological target: Cytochrome P450 3A4 (Homo sapiens) (UniProt P08684); test: qHTS Assay for Inhibitors and Substrates of Cytochrome P450 3A4 (AID 884); also: % is scaled to controls: 0 for no effect and ±100 for the full control effect; nearly all actives have a fitted effect of over 50% in size
Method in brief: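 Luminescent readout of luciferin produced by CYP3A4 (20 nM) dealkylation of Luciferin-PPXE, 25 uM (its KM). NADPH-driven reaction ran 60 min at RT after 10 min compound preincubation; data scaled to 57 uM ketoconazole as 100% inhibition.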

[10] = biological target: Cytochrome P450 2D6 (Homo sapiens) (UniProt P10635); test: qHTS Assay for Inhibitors and Substrates of Cytochrome P450 2D6 (AID 891); also: potency is read from the fitted curve at half-maximal effect; nearly all actives have a fitted effect of over 60% in size
Method in brief: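 Luminescent read-out of luciferin formed by 5 nM human CYP2D6 demethylating 30 uM Luciferin-ME EGE (Km level) over 60 min at room temperature after NADPH regeneration addition. Data normalized to full inhibition by 1.43 uM quinidine.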

[11] = qHTS Assay for Identification of Small Molecule Antagonists for Thrombopoietin (TPO) Signaling Pathway (AID 918); details: TPO-dependent cell signaling reporter, antagonist mode; also: potency is read from the fitted curve at half-maximal effect; nearly all actives have a fitted effect of over 60% in size
Method in brief: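 Antagonist mode at EC50 TPO (26 pM) in IL-3-free medium; murine Ba/F3 cells with human TPO receptor and GPIIb-promoter luciferase, 24 hrs at 37 C before luminescent detection.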

[12] = biological target: Muscarinic acetylcholine receptor M1 (Rattus norvegicus) (UniProt P08482); test: qHTS Assay for Antagonists of Acetylcholine Muscarinic M1 Receptor: Kinetic Measurement of Intracellular Calcium Response (AID 943); also: potency is read from the fitted curve at half-maximal effect; nearly all actives have a fitted effect of over 75% in size
Method in brief: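 Quantitative HTS in CHO-M1 (rat receptor) cells: 10 min compound exposure ahead of 100 nM carbachol, Fluo-4 fluorescence followed 4 min, value expressed as peak-to-basal ratio.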

[13] = biological target: Alpha-galactosidase (Coffea arabica) (UniProt Q42656); test: Counterscreen for Glucocerebrosidase Inhibitors: qHTS Assay for Coffee Bean alpha-Galactosidase at pH 4.5 (AID 957);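 also: plate controls were enzyme alone for no effect and no enzyme for full effect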
Method in brief: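 Quantitative HTS of compounds (0.7 nM to 77 uM) against coffee bean alpha-galactosidase at pH 4.5, measuring 4-methylumbelliferone fluorescence released from 80 uM substrate.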

[14] = biological target: Alpha-galactosidase (Coffea arabica) (UniProt Q42656); test: Counterscreen for Glucocerebrosidase Inhibitors: qHTS Assay for Coffee Bean alpha-Galactosidase at pH 5.9 (AID 998);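 also: plate controls were uninhibited enzyme for no effect and no-enzyme basal signal for full effect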
Method in brief: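 Fluorogenic 4-MU substrate hydrolysis, 80 uM substrate and 2 nM coffee bean alpha-galactosidase, pH 5.9 citrate buffer, 20 min at room temperature, then NaOH/glycine stop. Titration 0.7 nM–77 uM, normalized to no-enzyme and enzyme controls, AC50 via Hill equation.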

[15] = qHTS Assay for Lipid Storage Modulators (AID 1519; calls by dose curve); details: Drosophila S3 cells, BODIPY lipid droplet/cell ratio, laser cytometry, cells loaded with oleic acid; for activity change, negative = inhibition: at 57.5 µM (top of the series)
Method in brief: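 Cells seeded at 5,000 per well were treated with compounds over a concentration series and loaded with oleic acid (400 uM, as added). Lipid droplet fluorescence (488 nm excitation, 500-530 nm channel) was read by laser-scanning cytometry and normalized to 20 uM Triacsin C.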

[16] = qHTS for differential inhibitors of proliferation of Plasmodium falciparum line 7G8 (AID 1815);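 also: potency is read from the fitted curve at half-maximal effect; parasite growth measured after three days of incubation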
[17] = qHTS for differential inhibitors of proliferation of Plasmodium falciparum line GB4 (AID 1816); details: Potency: Plasmodium falciparum GB4 proliferation inhibition;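 also: potency is read from the fitted curve at half-maximal effect; parasite growth measured after 72 h incubation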
[18] = qHTS for differential inhibitors of proliferation of Plasmodium falciparum line 3D7 (AID 1876); also: potency is read from the fitted curve at half-maximal effect
[19] = qHTS for differential inhibitors of proliferation of Plasmodium falciparum line D10 (AID 1877);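 also: potency is read from the fitted curve at half-maximal effect; parasites grown with compound for 72 h before DNA staining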
[20] = qHTS for differential inhibitors of proliferation of Plasmodium falciparum line Dd2 (AID 1882); details: Potency: Plasmodium falciparum Dd2 proliferation inhibition; also: potency is read from the fitted curve at half-maximal effect; nearly all actives have a fitted effect of over 65% in size
Method in brief: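 RBC culture, 0.3% parasitemia / 2.5% Hct final; cpd added by pin tool in DMSO; 72 h, 37 C, 5% CO2; lysis buffer + SYBR Green I, o/n RT dark; FI 485/535; norm. to artemisinin 0.29 uM and DMSO.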

[21] = qHTS for differential inhibitors of proliferation of Plasmodium falciparum line W2 (AID 1883); details: Potency: Plasmodium falciparum W2 proliferation inhibition;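 also: potency is read from the fitted curve at half-maximal effect; parasites grown with compound for 72 h before lysis and staining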
[22] = qHTS for differential inhibitors of proliferation of Plasmodium falciparum line HB3 (AID 1886); details: Potency: Plasmodium falciparum HB3 proliferation inhibition;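 also: potency is read from the fitted curve at half-maximal effect; parasites grown with compound for 72 h before SYBR Green readout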
[23] = High Content Imaging Cell-Based qHTS for Inhibitors of the mTORC1 Signaling Pathway in MEF Cells (AID 2667); also: potency is read from the fitted curve at half-maximal effect
Method in brief: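 Tsc2-/-, p53-/- MEFs stably re-expressing WT Tsc2, grown in DMEM + 10% FBS, were treated with compounds for 24 hrs at 37 degree Celsius, fixed, and stained with Alexa-488 phospho-rpS6 Ser235/236 antibody plus Hoechst; results given as % positive cells.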

[24] = biological target: M-phase phosphoprotein 8 (Homo sapiens) (UniProt Q99549); test: qHTS Validation Assay for Inhibitors for MPP8 Chromodomain Interactions with Methylated Histone Tails (AID 488949);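 also: AlphaScreen signal from MPP8 chromodomain bound to biotinylated H3K9me3 peptide; top concentration of the series differs between compounds; % is scaled to controls: 0 for no effect and ±100 for the full control effect; nearly all actives have a fitted effect of over 55% in size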
Method in brief: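 AlphaScreen proximity signal from streptavidin donor and Ni-chelate acceptor beads (10 ug/mL each) reported binding of MPP8 to trimethyl-K9 H3(1-18) peptide, both at 50 nM. The complex formed 30 min before a 30 min compound exposure at room temperature, in PBS pH 7.4.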

[25] = biological target: D(1A) dopamine receptor (Homo sapiens) (UniProt P21728); test: HTS Assay for Allosteric Agonists of the Human D1 Dopamine Receptor: Primary Screen for Potentiators (AID 488982); also: 0% is about no effect
Method in brief: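 Calcium flux in an inducible, force-coupled HEK293 Trex D1 line (overnight at 30 C): agonist mode is the 180 s kinetic read after compound; potentiator mode is the following 180 s read after dopamine at EC20.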

[26] = Inducers of the Endoplasmic Reticulum Stress Response (ERSR) in human glioma: Validation (AID 504836); also: 0% is about no effect
Method in brief: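 ERSR induction read as luciferase luminescence (Bright-Glo, 10 min at room temperature) in stably transfected human U87-MG glioma cells exposed to compounds for 16 h, using GRP78 as sensor.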

[27] = biological target: Voltage-gated inwardly rectifying potassium channel KCNH2 (Homo sapiens) (UniProt Q12809); test: qHTS Assay for Small Molecule Inhibitors of the Human hERG Channel Activity (AID 588834);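 also: potency is read from the fitted curve at half-maximal effect; lower thallium flux fluorescence means stronger hERG block; nearly all actives have a fitted effect of over 50% in size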
Method in brief: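 hERG block measured as reduced thallium-dye (FluxOR) fluorescence after stimulation buffer addition, read over 2 min. Cells were hERG-BacMam-transduced U2OS exposed to compound ~10 min […]; concentration-response fitted with Hill equation for AC50.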

[28] = Counterscreen qHTS for small molecule stabilizers of the endoplasmic reticulum resident proteome: GLuc-NoTag assay (AID 1508627);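 also: SH-SY5Y cells given compound then 100 nM thapsigargin to empty ER calcium; 0% = thapsigargin alone and -100% = DMSO vehicle control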
Method in brief: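 Counterscreen line: SH-SY5Y-GLuc-NoTag cells, treated with compound 19 hr before a 4 hr, 100 nM thapsigargin calcium depletion. Secreted Gaussia luciferase in the medium was measured by luminescence after coelenterazine was added (0.07x final), with cells unlysed.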

[29] = Confirmatory qHTS for small molecule stabilizers of the endoplasmic reticulum resident proteome: Secreted ER Calcium Modulated Protein (SERCaMP) assay (AID 1508628); also: potency is read from the fitted curve at half-maximal effect; nearly all actives have a fitted effect of over 40% in size
Method in brief: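 GLuc-SERCaMP-expressing SH-SY5Y cells, pretreated 16 h with compound, are challenged with thapsigargin to empty ER calcium stores; after 4 h, coelenterazine is added directly to the medium and luminescence is imaged.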

[30] = Cell Viability qHTS for small molecule stabilizers of the endoplasmic reticulum resident proteome (AID 1508629); details: cell viability counter-screen, 100 nM thapsigargin for final 4 h;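 also: human SH-SY5Y neuroblastoma cells carrying the GLuc-SERCaMP reporter; compound exposure about 46 h in total before the viability read; % is scaled to controls: 0 for no effect and ±100 for the full control effect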
[31] = Confirmation and Secondary Assay for Modulators of Hemoglobin Beta Chain Splicing at IVS2 654 locus (AID 910);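 also: HeLa cells stably carrying EGFP split by mutant beta-globin IVS2-654 intron; per-well total GFP intensity by laser scanning cytometry after 2-day treatment; % of control where 0% means no effect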
Method in brief: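 Readout: per-well total peak green fluorescence (488 nm ex, 500–520 nm em) from objects 5–250 µm, reflecting correct splicing of an EGFP-654 reporter. Compounds were applied for 2 days at 37 °C to overnight-plated HeLa EGFP-654 cells; controls were DMSO and 500 nM IVS2-654 PNA.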

[32] = Confirmation and Secondary Assay for Modulators of Hemoglobin Beta Chain Splicing at IVS2 705 locus (AID 930);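 also: HeLa cells stably expressing the EGFP-705 splicing reporter; GFP fluorescence per well restored by corrected splicing of the IVS2-705 intron in EGFP; % of control where 0% means no effect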
Method in brief: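 Fluorescence gain (488 nm laser, 500-520 nm PMT) reflects restored correct splicing of a mutant IVS2-705 intron inside EGFP in stably transfected HeLa cells after 2-day compound treatment.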

[33] = biological target: Ubiquitin carboxyl-terminal hydrolase 1 (Homo sapiens) (UniProt O94782); test: Inhibitors of USP1/UAF1: Pilot qHTS (AID 504865);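 also: rhodamine fluorescence freed from ubiquitin-rhodamine substrate followed over time; top concentration of the series differs between compounds; % is scaled to controls: 0 for no effect and ±100 for the full control effect; nearly all actives have a fitted effect of over 35% in size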
Method in brief: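 Deubiquitinase activity followed as kinetic rhodamine fluorescence release from 150 nM Ub-Rho. 1 nM USP1/UAF1 with compound, after 15 min room-temperature preincubation, in HEPES pH 7.8 buffer containing TCEP, EDTA, BSA and Tween-20.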

[34] = measured here: cell count channel max response
[35] = measured here: lipid channel max response

Nucleoprotein (Lymphocytic choriomeningitis virus (strain Armstrong)), sequence (P09992 whole entry, looked up): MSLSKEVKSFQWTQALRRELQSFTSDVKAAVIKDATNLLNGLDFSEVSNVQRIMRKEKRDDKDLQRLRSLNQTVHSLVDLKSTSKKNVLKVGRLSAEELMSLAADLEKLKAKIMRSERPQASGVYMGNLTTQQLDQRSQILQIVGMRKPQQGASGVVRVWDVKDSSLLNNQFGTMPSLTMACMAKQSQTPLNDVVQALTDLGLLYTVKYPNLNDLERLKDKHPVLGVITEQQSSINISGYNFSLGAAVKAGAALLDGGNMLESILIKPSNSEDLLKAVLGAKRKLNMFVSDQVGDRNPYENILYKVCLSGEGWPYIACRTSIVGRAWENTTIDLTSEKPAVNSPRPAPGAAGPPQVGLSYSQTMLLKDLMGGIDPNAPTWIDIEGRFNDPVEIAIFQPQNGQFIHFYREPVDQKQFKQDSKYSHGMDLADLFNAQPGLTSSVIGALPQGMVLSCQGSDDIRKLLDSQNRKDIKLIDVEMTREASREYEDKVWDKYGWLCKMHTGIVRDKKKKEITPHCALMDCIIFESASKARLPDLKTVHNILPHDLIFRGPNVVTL
Cytochrome P450 3A4 (Homo sapiens), sequence (P08684 whole entry, looked up): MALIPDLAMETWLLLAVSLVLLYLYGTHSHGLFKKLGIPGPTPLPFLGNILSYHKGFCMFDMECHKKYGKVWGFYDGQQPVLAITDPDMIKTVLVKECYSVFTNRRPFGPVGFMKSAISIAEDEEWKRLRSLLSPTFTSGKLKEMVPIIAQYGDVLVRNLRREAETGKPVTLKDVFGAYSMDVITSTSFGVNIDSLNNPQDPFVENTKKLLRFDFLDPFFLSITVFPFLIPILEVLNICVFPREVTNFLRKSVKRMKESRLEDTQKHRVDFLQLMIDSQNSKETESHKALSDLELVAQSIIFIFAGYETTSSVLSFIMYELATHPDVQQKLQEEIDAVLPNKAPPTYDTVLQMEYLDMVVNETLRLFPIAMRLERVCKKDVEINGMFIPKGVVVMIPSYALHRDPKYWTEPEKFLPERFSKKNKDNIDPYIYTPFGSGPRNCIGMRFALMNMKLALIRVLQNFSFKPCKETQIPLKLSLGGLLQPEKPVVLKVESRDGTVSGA
Alpha-galactosidase (Coffea arabica), sequence (Q42656 whole entry, looked up): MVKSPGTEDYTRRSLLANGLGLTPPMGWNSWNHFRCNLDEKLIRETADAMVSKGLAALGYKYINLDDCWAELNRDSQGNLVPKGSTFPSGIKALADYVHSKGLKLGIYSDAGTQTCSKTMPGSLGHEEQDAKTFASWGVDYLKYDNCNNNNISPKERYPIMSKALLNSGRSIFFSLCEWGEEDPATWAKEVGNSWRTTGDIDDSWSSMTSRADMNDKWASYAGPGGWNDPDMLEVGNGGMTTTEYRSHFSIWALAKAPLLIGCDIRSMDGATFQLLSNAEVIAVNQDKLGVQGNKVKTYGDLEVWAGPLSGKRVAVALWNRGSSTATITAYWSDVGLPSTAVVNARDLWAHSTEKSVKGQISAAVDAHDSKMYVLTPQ
Voltage-gated inwardly rectifying potassium channel KCNH2 (Homo sapiens), sequence (Q12809 whole entry, looked up): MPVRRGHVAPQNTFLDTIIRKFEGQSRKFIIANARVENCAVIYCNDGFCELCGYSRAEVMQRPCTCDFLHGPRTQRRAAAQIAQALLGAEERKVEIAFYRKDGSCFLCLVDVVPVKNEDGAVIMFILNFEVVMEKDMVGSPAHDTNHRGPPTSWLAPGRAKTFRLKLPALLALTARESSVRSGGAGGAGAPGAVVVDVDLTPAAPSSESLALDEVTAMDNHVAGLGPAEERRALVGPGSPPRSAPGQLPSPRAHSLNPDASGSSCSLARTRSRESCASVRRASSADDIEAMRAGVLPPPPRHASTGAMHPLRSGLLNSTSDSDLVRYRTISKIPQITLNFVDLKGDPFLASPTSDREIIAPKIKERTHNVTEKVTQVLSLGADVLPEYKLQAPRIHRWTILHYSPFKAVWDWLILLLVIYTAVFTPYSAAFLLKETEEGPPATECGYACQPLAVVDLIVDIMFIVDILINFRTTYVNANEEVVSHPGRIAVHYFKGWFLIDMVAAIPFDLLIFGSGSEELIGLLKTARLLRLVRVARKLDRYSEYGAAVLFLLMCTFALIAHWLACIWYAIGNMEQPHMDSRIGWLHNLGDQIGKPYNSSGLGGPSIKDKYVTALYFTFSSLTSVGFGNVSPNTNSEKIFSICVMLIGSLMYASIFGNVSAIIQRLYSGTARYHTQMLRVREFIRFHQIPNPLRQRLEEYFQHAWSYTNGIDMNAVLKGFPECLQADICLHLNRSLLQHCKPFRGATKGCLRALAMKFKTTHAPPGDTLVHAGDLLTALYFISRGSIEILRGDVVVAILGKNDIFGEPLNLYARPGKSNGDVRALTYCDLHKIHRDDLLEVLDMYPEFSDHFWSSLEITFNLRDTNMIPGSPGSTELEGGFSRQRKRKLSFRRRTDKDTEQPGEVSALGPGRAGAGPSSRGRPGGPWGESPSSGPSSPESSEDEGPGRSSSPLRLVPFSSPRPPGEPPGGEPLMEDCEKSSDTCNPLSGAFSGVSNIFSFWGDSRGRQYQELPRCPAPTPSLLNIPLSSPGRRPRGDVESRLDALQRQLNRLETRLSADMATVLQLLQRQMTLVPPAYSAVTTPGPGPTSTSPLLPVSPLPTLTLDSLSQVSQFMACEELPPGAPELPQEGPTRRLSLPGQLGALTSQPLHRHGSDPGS
M-phase phosphoprotein 8 (Homo sapiens), sequence (Q99549 whole entry, looked up): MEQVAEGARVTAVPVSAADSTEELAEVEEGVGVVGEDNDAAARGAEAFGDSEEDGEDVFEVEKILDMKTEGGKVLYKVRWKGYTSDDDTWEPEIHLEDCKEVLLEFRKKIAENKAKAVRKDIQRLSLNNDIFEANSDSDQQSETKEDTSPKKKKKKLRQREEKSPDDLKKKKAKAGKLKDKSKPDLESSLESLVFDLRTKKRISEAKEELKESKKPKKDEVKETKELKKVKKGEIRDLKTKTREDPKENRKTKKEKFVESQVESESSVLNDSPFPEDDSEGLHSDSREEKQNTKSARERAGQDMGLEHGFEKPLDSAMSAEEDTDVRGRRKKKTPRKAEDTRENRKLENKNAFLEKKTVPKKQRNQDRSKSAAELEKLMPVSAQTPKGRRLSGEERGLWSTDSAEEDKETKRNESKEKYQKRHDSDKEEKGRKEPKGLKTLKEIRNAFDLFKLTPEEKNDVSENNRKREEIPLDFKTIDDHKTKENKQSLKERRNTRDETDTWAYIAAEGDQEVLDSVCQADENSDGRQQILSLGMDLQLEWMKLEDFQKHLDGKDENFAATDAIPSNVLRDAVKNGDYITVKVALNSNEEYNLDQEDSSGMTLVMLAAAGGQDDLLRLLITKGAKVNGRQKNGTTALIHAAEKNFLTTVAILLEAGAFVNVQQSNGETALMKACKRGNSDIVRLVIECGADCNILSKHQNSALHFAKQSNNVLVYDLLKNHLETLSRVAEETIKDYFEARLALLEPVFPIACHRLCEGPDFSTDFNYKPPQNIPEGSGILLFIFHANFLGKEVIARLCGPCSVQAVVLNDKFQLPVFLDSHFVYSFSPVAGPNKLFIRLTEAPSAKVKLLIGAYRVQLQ
Ubiquitin carboxyl-terminal hydrolase 1 (Homo sapiens), sequence (O94782 whole entry, looked up): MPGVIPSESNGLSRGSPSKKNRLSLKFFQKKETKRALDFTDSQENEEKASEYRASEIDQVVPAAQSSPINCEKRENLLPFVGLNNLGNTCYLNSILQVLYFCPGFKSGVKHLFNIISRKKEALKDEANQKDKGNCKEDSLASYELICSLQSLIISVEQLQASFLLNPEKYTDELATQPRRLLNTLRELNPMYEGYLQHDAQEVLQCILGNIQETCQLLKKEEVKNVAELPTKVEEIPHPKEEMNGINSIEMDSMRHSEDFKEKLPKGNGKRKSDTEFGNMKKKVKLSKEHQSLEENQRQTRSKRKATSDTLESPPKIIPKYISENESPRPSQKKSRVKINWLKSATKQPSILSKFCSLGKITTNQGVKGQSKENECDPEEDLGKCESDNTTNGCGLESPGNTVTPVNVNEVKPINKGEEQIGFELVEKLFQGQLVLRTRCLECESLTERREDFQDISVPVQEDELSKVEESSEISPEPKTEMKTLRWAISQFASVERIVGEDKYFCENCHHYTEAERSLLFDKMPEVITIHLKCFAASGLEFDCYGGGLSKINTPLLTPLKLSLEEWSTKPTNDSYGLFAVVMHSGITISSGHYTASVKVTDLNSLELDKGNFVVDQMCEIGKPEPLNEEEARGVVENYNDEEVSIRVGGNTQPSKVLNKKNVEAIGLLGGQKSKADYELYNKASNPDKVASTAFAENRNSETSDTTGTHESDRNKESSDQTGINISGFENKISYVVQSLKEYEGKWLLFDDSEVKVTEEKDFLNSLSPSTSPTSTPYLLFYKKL
Muscarinic acetylcholine receptor M1 (Rattus norvegicus), sequence (P08482 whole entry, looked up): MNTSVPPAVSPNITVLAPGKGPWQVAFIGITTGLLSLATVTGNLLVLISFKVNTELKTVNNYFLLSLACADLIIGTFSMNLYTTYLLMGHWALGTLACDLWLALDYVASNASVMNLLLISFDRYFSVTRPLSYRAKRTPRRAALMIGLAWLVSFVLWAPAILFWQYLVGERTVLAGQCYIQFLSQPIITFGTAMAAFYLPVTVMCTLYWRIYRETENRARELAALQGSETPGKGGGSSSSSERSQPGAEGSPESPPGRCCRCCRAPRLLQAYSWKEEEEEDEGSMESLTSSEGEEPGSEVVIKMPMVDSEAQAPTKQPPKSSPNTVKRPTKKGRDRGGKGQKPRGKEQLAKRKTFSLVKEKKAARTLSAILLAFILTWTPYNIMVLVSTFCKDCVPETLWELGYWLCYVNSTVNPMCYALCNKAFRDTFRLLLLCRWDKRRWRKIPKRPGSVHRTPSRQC

c1cncc(C2CCCN2)c1 (stereo unspecified)
inactive: Potency [1] | Potency [2] | Potency [3] | Potency [4] | Potency [5]

OCCCNc1cc(-c2ccnc(Nc3cccc(Cl)c3)n2)ccn1
active: Potency [1] 0.306 µM | Potency [2] 0.193 µM | Potency [3] 0.769 µM | Potency [4] 0.968 µM | Potency [6] 5.62 µM
-94.2%: activity change, negative = inhibition [7]

OC1(c2ccc(Cl)cc2)CCN(Cc2c[nH]c3ccccc23)CC1
active: Potency [10] 0.316 µM | Potency [11] 10 µM | Potency [12] 11.2 µM | Potency [16] 7.08 µM | Potency [17] 8.91 µM | Potency [18] 5.01 µM | Potency [19] 10 µM | Potency [20] 11.2 µM | Potency [21] 3.98 µM | Potency [22] 10 µM | Potency [23] 2.33 µM | Potency [27] 0.794 µM
-25.1%: max response [15, 35]
inactive: Potency [8] | Potency [9] | outcome [13] | outcome [14] | activity change, negative = inhibition [15] 1.03% | Potency [24] | Potency [25] | outcome [26] | Potency [1] | Potency [2] | Potency [3] | Potency [4]
-29.2%: max response [15, 34]

CN1C2CCC1CC(OC(=O)C1CCC(C(=O)OC3CC4CCC(C3)N4C)(c3ccccc3)c3ccccc31)C2 (stereo unspecified)
active: Potency [29] 4.47 µM
inactive: Potency [1] | Potency [2] | Potency [3] | Potency [4] | Potency [28] | max response [30] -2.96%

CC(C)(O)C1OC2CCC3(C)C(O)(CCC4Cc5c([nH]c6ccccc56)C43C)C2=CC1=O (stereo unspecified)
inactive: Potency [1] | Potency [2] | Potency [3] | Potency [4] | Potency [28] | max response [30] 28.4%
active: Potency [29] 28.2 µM

O=c1ccc2c(O)c3ccoc3cc2o1
7.8%: max response [15, 34]
inactive: Potency [31] | outcome [32] | activity change, negative = inhibition [15] 15.3% | Potency [33] | Potency [1] | Potency [2] | Potency [3] | Potency [4]
27.4%: max response [15, 35]

O=C(O)CF
8.93%: max response [15, 34]
13%: max response [15, 35]
inactive: Potency [9] | Potency [31] | outcome [32] | activity change, negative = inhibition [15] 3.91% | Potency [1] | Potency [2] | Potency [3] | Potency [4]

C=C1C2C[C@]3(C4CC5[C@@]6(C)CC[C@H](O)[C@@]5(C3CC2=O)C4[N+]([O-])(CC)C6)[C@@H]1O (stereo partly specified)
inactive: Potency [1] | Potency [2] | Potency [3] | Potency [4] | Potency [5]
